# PubChem BioAssay (Tox21)
# Inconclusive results are not listed. Where a call stands in place of a potency, no number is given. The source made the active and inactive calls. The call rests on the fitted dose curve; in most records, active means well fitted cell-killing curve with a large enough effect in the repeat runs; inconclusive means weak or mixed curves, or effect the other way; inactive means no such curve, though single readings can be large or run the other way.
# Test: qHTS assay to identify aromatase inhibitors - cell viability counter screen (AID 743084);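 further: cells stimulated with testosterone during compound exposure; nearly all actives have a fitted effect of over 55% in size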
# Details: MCF-7 aro ERE viability, CellTiter-Fluor, 24 h; series mostly up to 70.3 µM
# Potency means the concentration at half of the fitted maximal effect.
row,Compound,Potency
1,N#Cc1ccc2c(c1)N(CCCN1CCC(O)CC1)c1ccccc1S2,inactive
2,C[C@]12CCC(=O)C[C@@H]1CC[C@@H]1[C@@H]2CC[C@]2(C)C=CC[C@@H]12,inactive
3,CC(C)N1CCN(c2ccc(OC[C@H]3CO[C@](Cn4cncn4)(c4ccc(Cl)cc4Cl)O3)cc2)CC1,inactive
4,CN1CCC(CN2c3ccccc3Sc3ccccc32)C1 (configuration not stated),inactive
5,O=C(O)c1c(Cl)c(Cl)c(Cl)c(Cl)c1-c1c2cc(I)c(=O)c(I)c-2oc2c(I)c(O)c(I)cc12,23.7 µM (active)
6,C=C1C(=C/C=C2\CCC[C@]3(C)[C@@H]([C@H](C)CCCC(C)(C)O)CC[C@@H]23)C[C@@H](O)C[C@@H]1O,inactive
7,CC(C)(C)NC[C@H](O)COc1ccccc1C1CCCC1,inactive
8,O=C1C(=O)c2ncccc2-c2cccnc21,inactive
9,CNC(C)CCC=C(C)C (configuration not stated),inactive
10,OCCN1CCN(CC/C=C2/c3ccccc3Sc3ccc(Cl)cc32)CC1,inactive
11,O=c1oc2cc(O)ccc2s1,inactive
12,NCc1ccccc1CC(=O)N[C@@H]1C(=O)N2C(C(=O)O)=C(CSc3nnnn3CC(=O)O)CS[C@H]12,inactive
